Experimental data from the supplement of paper PMC9262897, “Low-cost anti-mycobacterial drug discovery using engineered E. coli” (Nature Communications, 2022).
Counter-ions that a name gives are not always drawn. ± gives the standard deviation of the averaged measurements.

Legend:
Assay in all cases: growth (OD600 after 10 h); higher = more growth (less inhibition)
[1] = system: E. coli TESEC Alr+ wild-type control; details: compound 0.1 mM; raw OD600 reference: median of DMSO wells 0.241, cell-free background 0.041
Method: (§1)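 TESEC Mtb Alr E. coli, or the Alr+ wild-type control, in 384-well plates with Prestwick library compounds at 0.1 mM and 1% DMSO, across arabinose induction levels of 1E3 to 1E7 nM. Growth is read as OD600 after 10 h at 37 °C in triplicate biological replicates.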

E. coli TESEC Mtb Alr [2] = details: compound 0.1 mM
Method: as §1

E. coli TESEC Mtb Asd = details: compound 0.1 mM
Method: (§2)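 TESEC E. coli strains in which the native enzyme is deleted and replaced by arabinose-inducible Mtb Asd, DapB, CysH or TrpD, each grown in its selective medium. Strains were screened against the Prestwick library at 0.1 mM and 1% DMSO in 384-well format at low and high arabinose induction. Growth is read as OD600 after 10 h in triplicate.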

E. coli TESEC Mtb DapB = details: compound 0.1 mM
Method: as §2

E. coli TESEC Mtb Alr [3] = details: compound 0.1 mM; remark: listed apart in the source
Method: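 TESEC Mtb Alr E. coli (ΔaraC ΔtolC ΔentC Δalr ΔdadX, arabinose-inducible Mtb Alr) or the Alr+ wild-type control strain, grown in defined M9-fructose medium without D-alanine in 96-well plates with Prestwick library compounds at 0.1 mM and 1% DMSO. Low Alr induction is 0.1 µM arabinose and high induction is 10 mM arabinose.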

[4] = arabinose 1000 nM, raw OD600 reference: median of DMSO wells 0.294, cell-free background 0.041
[5] = arabinose 10000 nM, raw OD600 reference: median of DMSO wells 0.264, cell-free background 0.041
[6] = arabinose 100000 nM, raw OD600 reference: median of DMSO wells 0.201, cell-free background 0.041
[7] = arabinose 1000000 nM, raw OD600 reference: median of DMSO wells 0.193, cell-free background 0.041
[8] = arabinose 10000000 nM, raw OD600 reference: median of DMSO wells 0.146, cell-free background 0.041
[9] = arabinose induction (level): High, raw OD600 reference: median of DMSO wells 0.331, cell-free background 0.041
[10] = arabinose induction (level): Low, raw OD600 reference: median of DMSO wells 0.417, cell-free background 0.041
[11] = arabinose induction (level): High, raw OD600 reference: median of DMSO wells […], cell-free background 0.041
[12] = arabinose induction (level): Low, raw OD600 reference: median of DMSO wells 0.227, cell-free background 0.041
[13] = arabinose 100 nM, raw OD600 reference: median of DMSO wells 0.413, cell-free background 0.052
[14] = arabinose 10000000 nM, raw OD600 reference: median of DMSO wells […], cell-free background 0.052

SMILES | growth [1] | growth (E. coli TESEC Mtb Alr [2]; [4]) | growth (E. coli TESEC Mtb Alr [2]; [5]) | growth (E. coli TESEC Mtb Alr [2]; [6]) | growth (E. coli TESEC Mtb Alr [2]; [7]) | growth (E. coli TESEC Mtb Alr [2]; [8]) | growth (E. coli TESEC Mtb Asd; [9]) | growth (E. coli TESEC Mtb Asd; [10]) | growth (E. coli TESEC Mtb DapB; [11]) | growth (E. coli TESEC Mtb DapB; [12]) | growth (E. coli TESEC Mtb Alr [3]; [13]) | growth (E. coli TESEC Mtb Alr [3]; [14])
S=C(NC1CCCCC1)N1CCC(c2cnc[nH]2)CC1 [Thioperamide maleate] | 0.218 ± 0.0074 | 0.286 ± 0.015 | 0.257 ± 0.013 | 0.17 ± 0.016 | 0.15 ± 0.0049 | 0.131 ± 0.0035 | 0.273 ± 0.013 | 0.495 ± 0.039 | 0.201 ± 0.015 | 0.21 ± 0.008 | 0.402 ± 0.016 | 0.299 ± 0.029
CCC1(c2ccc(N)cc2)CCC(=O)NC1=O (stereo unspecified) [Glutethimide, para-amino] | 0.24 ± 0.0099 | 0.279 ± 0.016 | 0.251 ± 0.01 | 0.222 ± 0.029 | 0.178 ± 0.0065 | 0.146 ± 0.0091 | 0.393 ± 0.032 | 0.43 ± 0.03 | 0.189 ± 0.0071 | 0.226 ± 0.041 | 0.402 ± 0.014 | 0.383 ± 0.033
O=[N+]([O-])O[C@H]1CO[C@H]2[C@@H]1OC[C@H]2O[N+](=O)[O-] [Isosorbide dinitrate] | 0.243 ± 0.013 | 0.32 ± 0.014 | 0.263 ± 0.0089 | 0.217 ± 0.025 | 0.185 ± 0.0031 | 0.159 ± 0.0026 | 0.476 ± 0.013 | 0.419 ± 0.07 | 0.213 ± 0.012 | 0.27 ± 0.03 | 0.4084 ± 0.0022 | 0.343 ± 0.014
CCN(CC)C(C)C(=O)c1ccccc1 (stereo unspecified) [Amfepramone hydrochloride] | 0.25 ± 0.0034 | 0.259 ± 0.051 | 0.261 ± 0.014 | 0.179 ± 0.027 | 0.187 ± 0.0038 | 0.141 ± 0.0089 | 0.256 ± 0.064 | 0.447 ± 0.047 | 0.202 ± 0.018 | 0.218 ± 0.021 | 0.411 ± 0.0098 | 0.325 ± 0.016
CC(C)CC(N(C)C)C1(c2ccc(Cl)cc2)CCC1 (stereo unspecified) [Sibutramine HCl] | 0.198 ± 0.0063 | 0.264 ± 0.0096 | 0.269 ± 0.0079 | 0.193 ± 0.032 | 0.131 ± 0.0058 | 0.137 ± 0.0051 | 0.213 ± 0.043 | 0.37 ± 0.098 | 0.161 ± 0.014 | 0.185 ± 0.012 | 0.414 ± 0.0078 | 0.35 ± 0.014
CCN(C(C)=O)c1cccc(-c2ccnc3c(C#N)cnn23)c1 [Zaleplon] | 0.205 ± 0.0057 | 0.259 ± 0.0063 | 0.238 ± 0.004 | 0.205 ± 0.028 | 0.154 ± 0.0051 | 0.132 ± 0.0056 | 0.243 ± 0.034 | 0.307 ± 0.086 | 0.179 ± 0.013 | 0.201 ± 0.0029 | 0.411 ± 0.012 | 0.298 ± 0.011
C[C@]12CC[C@@H]3c4ccc(OC(=O)N(CCCl)CCCl)cc4CC[C@H]3[C@@H]1CC[C@@H]2O [Estramustine] | 0.248 ± 0.0012 | 0.306 ± 0.011 | 0.284 ± 0.01 | 0.212 ± 0.011 | 0.147 ± 0.009 | 0.1686 ± 0.00066 | 0.207 ± 0.025 | 0.189 ± 0.049 | 0.173 ± 0.0048 | 0.187 ± 0.015 | 0.396 ± 0.014 | 0.31 ± 0.0085
CC(=O)[C@H]1CC[C@H]2[C@@H]3CC[C@H]4C[C@H](O)CC[C@]4(C)[C@H]3C(=O)C[C@]12C [Alfaxalone] | 0.1302 ± 0.0013 | 0.162 ± 0.0069 | 0.21 ± 0.0045 | 0.108 ± 0.0044 | 0.101 ± 0.0035 | 0.0965 ± 0.0034 | 0.161 ± 0.045 | 0.275 ± 0.038 | 0.155 ± 0.031 | 0.203 ± 0.028 | 0.3696 ± 0.00096 | 0.192 ± 0.015
C[C@@H]1CC[C@H]2[C@@H](C)C(=O)O[C@@H]3O[C@@]4(C)CC[C@@H]1[C@]32OO4 [Artemisinin] | 0.125 ± 0.01 | 0.121 ± 0.0046 | 0.194 ± 0.0057 | 0.142 ± 0.013 | 0.109 ± 0.0053 | 0.135 ± 0.0031 | 0.219 ± 0.025 | 0.216 ± 0.042 | 0.179 ± 0.012 | 0.191 ± 0.0069 | 0.348 ± 0.0058 | 0.135 ± 0.025
C[N+]12CCC(CC1)C(OC(=O)C(O)(c1ccccc1)c1ccccc1)C2 (stereo unspecified) [Clidinium bromide] | 0.239 ± 0.0044 | 0.326 ± 0.011 | 0.273 ± 0.0033 | 0.175 ± 0.03 | 0.187 ± 0.01 | 0.132 ± 0.0086 | 0.288 ± 0.035 | 0.453 ± 0.034 | 0.169 ± 0.01 | 0.201 ± 0.0094 | 0.406 ± 0.015 | 0.353 ± 0.019
C=C1C[C@@H]2[C@H](CC[C@]3(C)C(=O)CC[C@@H]23)[C@@]2(C)C=CC(=O)C=C12 [Exemestane] | 0.113 ± 0.0025 | 0.1298 ± 0.0011 | 0.165 ± 0.0017 | 0.108 ± 0.0018 | 0.0722 ± 0.0026 | 0.0997 ± 0.0036 | 0.0993 ± 0.0088 | 0.147 ± 0.023 | 0.112 ± 0.0048 | 0.109 ± 0.0022 | 0.379 ± 0.039 | 0.129 ± 0.019
N[C@@H]1C[C@H]1c1ccccc1 [Tranylcypromine hydrochloride] | 0.241 ± 0.013 | 0.285 ± 0.018 | 0.28 ± 0.0083 | 0.203 ± 0.02 | 0.19 ± 0.0048 | 0.141 ± 0.0022 | 0.354 ± 0.034 | 0.388 ± 0.012 | 0.183 ± 0.0098 | 0.23 ± 0.012 | 0.411 ± 0.011 | 0.371 ± 0.024
CC[C@@]1(O)C(=O)OCc2c1cc1n(c2=O)Cc2cc3ccccc3nc2-1 [Camptothecine (S,+)] | 0.2398 ± 0.0022 | 0.28 ± 0.012 | 0.267 ± 0.0074 | 0.192 ± 0.016 | 0.184 ± 0.0026 | 0.141 ± 0.0034 | 0.292 ± 0.075 | 0.43 ± 0.046 | 0.199 ± 0.01 | 0.228 ± 0.039 | 0.465 ± 0.052 | 0.434 ± 0.031
